The values below come from PubChem BioAssay (EPA / NIEHS).

Test [1] is described as follows: CCTE_Deisenroth_5AR_NBTE_donor: CCTE's 5alpha-reductase NanoBRET Target Engagement Assay […], Deisenroth Lab (AID 2284319). To be noted: actives raise or lower the signal. Put shortly: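 HEK293T cells transiently expressing SRD5A2-NanoLuc, exposed 5 h to chemicals (8 points, 10 nM - 29.9 uM), with testosterone tracer for the final 2 h. Donor luminescence at 460 nm read after Nano-Glo substrate plus extracellular NanoLuc inhibitor; bidirectional fit versus DMSO.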

A further test relates to SRD5A2 (gene 6716). Description: CCTE_Deisenroth_5AR_NBTE_ratio: CCTE's 5alpha-reductase NanoBRET Target Engagement Assay - Ratio, Deisenroth Lab (AID 2284322). The settings on record: actives raise or lower the signal. Put shortly:
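HEK293T cells transiently expressing an SRD5A2-NanoLuc fusion (20 h post-transfection) were exposed to test chemical (10 nM - 29.9 uM, 8 points) for 3 h, then testosterone tracer for a further 2 h. Acceptor/donor BRET ratio was fitted bidirectionally against DMSO baseline.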

The next test relates to TTR (gene 7276). The test is described as follows: CCTE_GLTED_hTTR_0.125uM: CCTE's human Transthyretin (hTTR) Inhibition Assay, with 0.125uM TTR, Great Lakes Toxicology and Ecology Division (GLTED) Lab (AID 2284431).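 Also: hits lower the fluorescence signal relative to DMSO baseline.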 Put shortly:
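Cell-free displacement of the fluorescent probe ANSA from human TTR (0.125uM) after 2 h incubation with test chemical. Fluorescence read at 380 nm excitation/475 nm emission; loss of signal fitted relative to DMSO baseline.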

The target in test [2] is bovine Estrogen Receptor (ER), ESR1 (gene 407238) (UniProt P49884). The test is described as follows: NVS_NR_bER: NovaScreen (NVS) Nuclear Receptor Binding Assay for bovine Estrogen Receptor (ER) (AID 2283345; active = hit-call score of the fitted dose curve at least 0.9, where 1 is the maximum;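 also: actives lower the bound radioligand count which means they displace the ER ligand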). The method in brief:
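Cell-free radioligand binding with bovine uterine membrane extracts, read 18 hours after dosing by scintillation counting. Loss of signal versus DMSO baseline indicates displacement. Primary screen run in duplicate at 25 uM, actives followed in concentration series.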

For test [3], the target named is Cytochrome P450 2C19 (Homo sapiens) (UniProt P33261). The test is described as follows: NVS_ADME_hCYP2C19: NovaScreen (NVS) CYP450-related Enzyme Activity (ADME) Assay for human CYP2C19 (AID 2283113; active = hit-call score of the fitted dose curve at least 0.9, where 1 is the maximum;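 as to AC50: potency for inhibition seen as loss of fluorescent signal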). The method in brief: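 Cell-free assay of recombinant human CYP2C19 expressed in insect cells, with a fluorogenic substrate; fluorescence intensity read 1 hour after dosing. Loss of signal relative to acetonitrile negative control indicates inhibition. Primary screen at 10 uM in duplicate, then concentration series.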

The target in test [4] is Androgen Receptor/SRC-1 Co-activator, AR (gene 367) (UniProt P10275). Description: OT_AR_ARSRC1_0960: Odyssey Thera (OT) 16-hour HEK293T Protein-Complementation Assay for Androgen Receptor/SRC-1 Co-activator (AID 2283353; active = hit-call score of the fitted dose curve at least 0.9, where 1 is the maximum;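 also: actives raise the signal above DMSO so potency reflects increased AR and SRC-1 complex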). The method in brief:
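Endpoint is gain-of-signal N/C fluorescence ratio in the 488 nm channel versus DMSO, from at least 400 cells per image, measured 16 h post-dosing. Cells: HEK293T stably carrying split-Venus AR/SRC-1 complementation constructs.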

For test [5] the target is unchanged. Description: OT_AR_ARSRC1_0480: Odyssey Thera (OT) 8-hour HEK293T Protein-Complementation Assay for Androgen Receptor/SRC-1 Co-activator (AID 2283354; active = hit-call score of the fitted dose curve at least 0.9, where 1 is the maximum;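 also: hits raise the complementation signal above DMSO so AC50 marks enhancers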). Put shortly: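 After 8 h dosing, stably expressing HEK293T cells with split-Venus AR/SRC-1 fusions were imaged (488, 635nm). The 488nm N/C ratio per image gave the endpoint, analysed in the positive direction against DMSO.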

For test [6], the target named is Agonist Androgen Response Element (ARE), AR (gene 367) (UniProt P10275). Description: OT_AR_ARELUC_AG_1440: Odyssey Thera (OT) 24-hour CHO-K1 Luciferase Assay for Agonist Androgen Response Element (ARE) (AID 2283379; active = hit-call score of the fitted dose curve at least 0.9, where 1 is the maximum). The method in brief:
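Luminescence increase above DMSO, read after a 24 h compound treatment of CHO-K1 cells expressing an androgen response element luciferase reporter, gives the single primary endpoint; concentration-response fitting used the positive direction.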

For the next test, the target named is AR (gene 367) (UniProt P10275). Description: ACEA_AR_antagonist_80hr: ACEA Biosciences xCELLigence Real-Time Cell Analysis on Androgen Receptor Antagonism for Proliferation (AID 2283787; active = hit-call score of the fitted dose curve at least 0.9, where 1 is the maximum;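 also: 22Rv1 human prostate cancer cells with growth followed by electrical impedance; hits lower the impedance growth signal relative to DMSO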). Put shortly: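 Using 22Rv1 cells held in assay medium, we dosed compounds (100 uM maximum final, 1:4 serial, eight points, 0.5% DMSO at top) and recorded cell-electrode impedance; the 80 hr timepoint was analyzed against DMSO.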
AR (gene 367), sequence (P10275 whole entry, looked up): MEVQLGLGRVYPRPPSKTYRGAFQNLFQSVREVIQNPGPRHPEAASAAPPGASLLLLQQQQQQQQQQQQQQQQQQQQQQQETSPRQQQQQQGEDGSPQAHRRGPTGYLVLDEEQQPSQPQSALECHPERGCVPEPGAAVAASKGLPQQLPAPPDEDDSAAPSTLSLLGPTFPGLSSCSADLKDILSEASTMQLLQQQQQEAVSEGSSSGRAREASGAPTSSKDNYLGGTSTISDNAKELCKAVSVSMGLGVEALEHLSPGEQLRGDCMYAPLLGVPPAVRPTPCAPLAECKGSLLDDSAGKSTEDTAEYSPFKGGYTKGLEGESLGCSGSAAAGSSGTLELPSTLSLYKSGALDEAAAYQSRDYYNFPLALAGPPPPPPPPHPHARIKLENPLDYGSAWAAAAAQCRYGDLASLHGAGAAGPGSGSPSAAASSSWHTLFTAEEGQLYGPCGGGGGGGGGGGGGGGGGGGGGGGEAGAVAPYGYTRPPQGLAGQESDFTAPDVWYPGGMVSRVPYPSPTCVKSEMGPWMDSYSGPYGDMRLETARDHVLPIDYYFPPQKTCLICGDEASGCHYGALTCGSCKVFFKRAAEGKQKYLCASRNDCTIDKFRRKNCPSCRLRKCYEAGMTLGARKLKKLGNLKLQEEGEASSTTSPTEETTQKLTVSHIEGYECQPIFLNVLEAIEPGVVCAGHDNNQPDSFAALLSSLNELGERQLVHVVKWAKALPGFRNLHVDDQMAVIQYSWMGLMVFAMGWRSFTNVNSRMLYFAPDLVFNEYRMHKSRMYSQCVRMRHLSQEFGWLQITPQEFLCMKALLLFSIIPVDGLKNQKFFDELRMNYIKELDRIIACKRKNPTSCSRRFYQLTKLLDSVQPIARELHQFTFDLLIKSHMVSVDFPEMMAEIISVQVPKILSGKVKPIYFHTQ

Test [7] is described as follows: CCTE_Shafer_MEA_dev_firing_rate_mean: CCTE's Neural Network Formation Assay for Mean Firing Rate, Shafer Lab (AID 2284031).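 As to AC50: curve fitted for loss of firing so AC50 reflects decreased mean firing rate.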 Put shortly:
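Spike frequency (spikes/recording length, averaged over active electrodes) was recorded on days 5, 7, 9 and 12 and collapsed to AUC; rat cortical cultures received compound continuously over 12 days of network development.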

The nature of test [8]: CCTE_Shafer_MEA_dev_per_burst_spike_percent: CCTE's Neural Network Formation Assay for Percent of Spikes in a Burst, Shafer Lab (AID 2284032).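 As to AC50: fitted as a decrease in burst spike percentage below DMSO baseline.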 The method in brief:
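Value is trapezoidal AUC over recordings on days 5, 7, 9 and 12 of the well-mean fraction of spikes falling in single-electrode bursts; rat cortical cultures exposed continuously from plating, treatment renewed DIV 5 and 9, fitted downward against DMSO.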

Test [9] is described as follows: CCTE_Shafer_MEA_dev_active_electrodes_number: CCTE's Neural Network Formation Assay for Number of Active Electrodes, Shafer Lab (AID 2284040; active = hit-call score of the fitted dose curve at least 0.9, where 1 is the maximum;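 as to AC50: potency for loss of active electrodes versus DMSO so lower counts are hits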). Put shortly: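 Counts electrodes per well firing at least 5 spikes/min, recorded on days 5, 7, 9 and 12 in rat cortical cultures dosed continuously from plating (treatment refreshed DIV 5, 9). Value is the area under the curve over recordings, fitted downward relative to DMSO.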

Test [10] in a line: CCTE_Shafer_MEA_dev_burst_rate: CCTE's Neural Network Formation Assay for Burst Rate, Shafer Lab (AID 2284042).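 As to AC50: potency for loss of burst rate below DMSO control.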 Put shortly: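 Primary rat cortical neurons on PEI-coated 48-well MEA plates (laminin added with cells at plating) (16 electrodes/well), exposed from plating to day 12, dosing renewed at DIV 5 and 9. Burst rate averaged over active electrodes, recorded DIV 5, 7, 9, 12, summarized as AUC; loss versus DMSO.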

Test [11] in a line: CCTE_Shafer_MEA_dev_burst_duration_mean: CCTE's Neural Network Formation Assay for Mean Burst Duration, Shafer Lab (AID 2284045).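 As to AC50: curve fitted for loss meaning shorter burst duration than DMSO.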 The method in brief: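 Network-formation assay in primary rat cortical neurons; treatment spans twelve days of development. Mean burst duration per well is integrated by trapezoidal AUC and fitted in the loss-of-signal direction against DMSO baseline.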

A short description of test [12]: CCTE_Shafer_MEA_dev_interburst_interval_mean: CCTE's Neural Network Formation Assay for Mean Interburst Interval, Shafer Lab (AID 2284046).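 Also: well-mean interburst interval of bursting electrodes as AUC over four recording days; curve fitted for decrease in interburst interval relative to DMSO.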 Put shortly:
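Recordings on days 5, 7, 9 and 12 give well-mean interburst interval across actively bursting electrodes, summarized as area under the curve. Cultures: rat cortical neurons, continuous exposure from day 0, compound renewed at feeds; decrease analyzed versus DMSO.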

A short description of test [13]: CCTE_Shafer_MEA_dev_inter_network_spike_interval_mean: CCTE's Neural Network Formation Assay for Mean Inter-network Spike Interval, Shafer Lab (AID 2284047). The method in brief:
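Primary rat cortical neurons on 16-electrode MEA wells, exposed from plating day 0 through DIV 12, compound renewed at DIV 5 and 9 media changes. Mean interval between network-spike peaks recorded DIV 5, 7, 9, 12; collapsed as trapezoidal AUC, fitted downward versus DMSO.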

Test [14] is described as follows: CCTE_Shafer_MEA_dev_network_spike_number: CCTE's Neural Network Formation Assay for Number of Network Spikes, Shafer Lab (AID 2284048).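 Also: synchronized bursts across electrodes counted on days 5 7 9 12 and integrated as AUC.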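 As to AC50: fit as a loss of signal meaning fewer network spikes than DMSO.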 The method in brief: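 Extracellular recordings from 16-electrode wells track network formation in rat cortical cultures under continuous treatment from plating. The endpoint is network spike number, expressed as AUC across DIV 5–12 relative to DMSO vehicle.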

Test [15] in a line: CCTE_Shafer_MEA_dev_network_spike_peak: CCTE's Neural Network Formation Assay for Mean Number of Electrodes in Network Spike, Shafer Lab (AID 2284049).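 As to AC50: fitted for loss of signal meaning fewer electrodes in network spikes than DMSO.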 The method in brief:
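Continuous 12-day exposure of rat cortical cultures, starting at plating, on MEA plates. Endpoint: electrodes participating in network-spike peaks, AUC across DIV 5–12, DMSO as negative control.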

Test [16] can be described thus: CCTE_Shafer_MEA_dev_spike_duration_mean: CCTE's Neural Network Formation Assay for Mean Spike Duration, Shafer Lab (AID 2284051).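 Also: mean network spike duration pooled as area under curve over DIV 5 to 12 recordings.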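 As to AC50: potency for a decrease in mean network spike duration versus DMSO.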 Put shortly:
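Primary rat cortical neurons on 16-electrode MEA wells (PEI-coated, laminin in plating drop), exposed from plating through DIV 12 with compound renewed at DIV 5 and 9. Mean network-spike duration recorded DIV 5, 7, 9, 12; trapezoidal AUC across days, DMSO baseline.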

Test [17] is described as follows: CCTE_Shafer_MEA_dev_network_spike_duration_std: CCTE's Neural Network Formation Assay for Standard Deviation of Network Spike Duration, Shafer Lab (AID 2284052).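 Also: area under curve of spike duration SD across recording days 5 to 12; hits are decreases in network spike duration SD versus DMSO vehicle.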 The method in brief: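 Primary rat cortical neurons on PEI-coated 16-electrode MEA wells, exposed from plating day 0 through day 12 with compound renewed at DIV 5 and 9. Network spike duration SD recorded on days 5, 7, 9, 12, collapsed as trapezoidal AUC; loss-of-signal fit versus DMSO.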

Results filed as inconclusive are left out. Some compounds were tested as several samples or in several runs, with calls that do not always agree. Calls of active or inactive are those of the source. The calls were made as follows, unless noted: active = hit-call score of the fitted dose curve at least 0.9, where 1 is the maximum; inactive = score below 0.9.

Androgen Receptor/SRC-1 Co-activator, AR (gene 367), sequence (P10275 whole entry, looked up): as above
Agonist Androgen Response Element (ARE), AR (gene 367), sequence (P10275 whole entry, looked up): as above
bovine Estrogen Receptor (ER), ESR1 (gene 407238), sequence (P49884 whole entry, looked up): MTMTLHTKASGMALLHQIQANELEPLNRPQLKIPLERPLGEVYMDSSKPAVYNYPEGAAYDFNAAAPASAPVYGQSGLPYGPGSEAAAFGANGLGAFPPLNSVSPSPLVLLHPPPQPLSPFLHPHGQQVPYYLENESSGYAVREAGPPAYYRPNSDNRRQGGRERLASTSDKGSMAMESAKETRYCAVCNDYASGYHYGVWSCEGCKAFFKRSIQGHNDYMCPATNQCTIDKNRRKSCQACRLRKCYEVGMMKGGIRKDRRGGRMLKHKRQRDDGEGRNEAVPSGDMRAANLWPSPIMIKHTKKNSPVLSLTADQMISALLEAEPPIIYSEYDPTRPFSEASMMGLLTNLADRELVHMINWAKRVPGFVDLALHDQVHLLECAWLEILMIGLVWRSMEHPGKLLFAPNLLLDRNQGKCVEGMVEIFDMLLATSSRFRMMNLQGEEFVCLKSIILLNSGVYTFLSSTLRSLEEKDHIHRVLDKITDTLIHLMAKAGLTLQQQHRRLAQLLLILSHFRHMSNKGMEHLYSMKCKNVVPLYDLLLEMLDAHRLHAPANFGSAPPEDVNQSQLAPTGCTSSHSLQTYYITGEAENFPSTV

For `C=CC(=O)OCC(CC)CCCC` (stereo not drawn), the result (in test [1]; in the test on SRD5A2 (gene 6716)) was inactive.
On to `Nc1ccc(Cl)c(Cl)c1`, for which, in the test with TTR (gene 7276), the concentration at half-maximal activity (AC50) is 18.3 µM (active).
Take `O=C(O)c1cc[c]([Hg][Cl])cc1`: the call in test [2] was inactive.
As for `O=CNC(N1CCN(C(NC=O)C(Cl)(Cl)Cl)CC1)C(Cl)(Cl)Cl` (stereo not drawn), the AC50 in [3] was 5.96 µM (active). The outcome (in test [4]; in test [5]; in [6]; with AR (gene 367)) was inactive.
Consider `Cc1ccc(OP(=O)(Oc2ccc(C)cc2)Oc2ccc(C)cc2)cc1` (tested in a mixture with another compound), for which the compound was classed as inactive in test [7], in test [8], in [9], in test [10], in test [11] and in test [12]. The compound was called inactive in test [13], in test [14], in [15], in test [16] and in test [17].
On to `CC1CCCC1.[C-]#[O+].[C-]#[O+].[C-]#[O+].[Mn]`, for which the call in test [7], in [8], in test [9], in test [10], in test [11] and in test [12] was inactive. Also, the compound was called inactive in test [13], in test [14], in test [15], in test [16] and in [17].
`CC1(C)[C@H](C(=O)O[C@H](C#N)c2cccc(Oc3ccccc3)c2)[C@@H]1C=C(Br)Br`: the AC50 is 0.134 µM (active) in test [3]; 50 µM (active) with AR (gene 367); 3.1 µM (active) in [7]; 7.16 µM (active) in test [8]; 8.89 µM (active) in test [9]; 3.86 µM (active) in [10]. The AC50 in test [11] was 5.29 µM (active); in test [14], 0.853 µM (active); in test [15], 7.55 µM (active); in test [16], 6.4 µM (active); in test [17] it was 3.82 µM (active). The compound was classed as inactive (in test [3]; in [4]; in [5]; in [6]; in the test with AR (gene 367); in test [12]). Moreover, in test [13], the outcome was inactive.
Turning to `c1ccc(P(c2ccccc2)c2ccccc2)cc1`, in test [2], the compound was called inactive.
Regarding `Oc1cc(Cl)ccc1Cl`, the compound was classed as inactive (in test [1]; with SRD5A2 (gene 6716)). The concentration at half-maximal activity (AC50) in the test on TTR (gene 7276) was 1.17 µM (active).
